Of roughly 8,800 targets only a part is listed; those with a hit were picked by preference. About 0.5% of all pairs of compound and target were hits. Values without a mark were called inactive.
Experiments:
Experiment in all cases: log2 fold change, soluble protein after heating vs DMSO (PISA); higher = thermal stabilisation; K562 lysate, 10 uM; active = over 0.2 and 3.5 SD of the protein, either way, in both replicates (recomputed)
[1] = compound: Cc1cn(-c2cc(NC(=O)c3ccc(C)c(Nc4nccc(-c5cccnc5)n4)c3)cc(C(F)(F)F)c2)cn1 [nilotinib]
Outline: (§1)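 Pellets of K562 cells were dounce-homogenised in PBS pH 7.4 with 1 mM MgCl2, and the crude extract was held at 1 mg/mL protein for a 30 min treatment with 10 μM compound. Aliquots were heated for 3 min over 48°C-58°C and pooled before NP-40 was added to 0.5% at 4°C. The supernatant from 21,000xg for 90 min was quantified by TMTpro 16plex LC-MS/MS with channel sums equalised. Values are reported from duplicates as log-two fold change in thermal stability relative to solvent controls.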

[2] = compound: Cc1nc(Nc2n[nH]c3c2CN(C(=O)N[C@H](CN(C)C)c2ccccc2)C3(C)C)c2sccc2n1
Outline: as §1

[3] = compound: Cc1nc(Nc2ncc(C(=O)Nc3c(C)cccc3Cl)s2)cc(N2CCN(CCO)CC2)n1 [dasatinib]
Outline: as §1

[4] = compound: Cc1ncc(-c2ccnc(Nc3ccc(S(C)(=O)=O)cc3)n2)n1C(C)C
Outline: as §1

[5] = compound: Cn1cc(-c2ccc3c(c2)CCN3C(=O)Cc2cccc(C(F)(F)F)c2)c2c(N)ncnc21
Outline: as §1

[6] = compound: Cn1cc(CNCC2CCN(c3ncc(C(=O)NO)cn3)CC2)c2ccccc21 [quisinostat]
Outline: as §1

[7] = compound: Cn1cncc1[C@@](N)(c1ccc(Cl)cc1)c1ccc2c(c1)c(-c1cccc(Cl)c1)cc(=O)n2C [tipifarnib]
Outline: as §1

[8] = compound: NC(=O)Nc1cc(-c2cccc(F)c2)sc1C(=O)N[C@H]1CCCNC1
Outline: as §1

[9] = compound: NC(=O)c1cnc(N[C@@H]2CCCC[C@@H]2N)nc1Nc1cccc(-n2nccn2)c1
Outline: as §1

[10] = compound: NC1(c2ccc(-c3nc4ccn5c(=O)[nH]nc5c4cc3-c3ccccc3)cc2)CCC1
Outline: as §1

Sequence of UniProt Q9UJZ1 (Q9UJZ1 whole entry, looked up): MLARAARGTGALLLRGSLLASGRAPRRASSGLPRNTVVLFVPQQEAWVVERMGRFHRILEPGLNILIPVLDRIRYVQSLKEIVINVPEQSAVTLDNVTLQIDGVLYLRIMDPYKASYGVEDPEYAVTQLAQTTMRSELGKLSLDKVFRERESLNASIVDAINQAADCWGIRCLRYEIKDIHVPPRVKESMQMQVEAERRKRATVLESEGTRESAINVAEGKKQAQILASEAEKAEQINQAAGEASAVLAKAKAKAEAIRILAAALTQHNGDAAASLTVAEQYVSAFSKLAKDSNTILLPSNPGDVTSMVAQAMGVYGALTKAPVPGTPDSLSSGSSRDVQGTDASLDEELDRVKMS
Sequence of UniProt Q9NZ72 (Q9NZ72 whole entry, looked up): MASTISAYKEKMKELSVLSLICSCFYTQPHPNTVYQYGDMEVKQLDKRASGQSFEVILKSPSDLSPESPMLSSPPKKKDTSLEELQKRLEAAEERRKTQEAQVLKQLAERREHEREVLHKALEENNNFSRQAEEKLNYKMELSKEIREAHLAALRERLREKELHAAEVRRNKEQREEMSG
Sequence of UniProt O00161 (O00161 whole entry, looked up): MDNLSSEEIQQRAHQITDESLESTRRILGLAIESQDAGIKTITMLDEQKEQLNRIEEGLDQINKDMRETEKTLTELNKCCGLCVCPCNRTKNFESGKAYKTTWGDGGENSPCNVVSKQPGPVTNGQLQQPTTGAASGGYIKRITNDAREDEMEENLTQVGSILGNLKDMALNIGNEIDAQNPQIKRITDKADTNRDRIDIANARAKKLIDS
Sequence of UniProt Q13043 (Q13043 whole entry, looked up): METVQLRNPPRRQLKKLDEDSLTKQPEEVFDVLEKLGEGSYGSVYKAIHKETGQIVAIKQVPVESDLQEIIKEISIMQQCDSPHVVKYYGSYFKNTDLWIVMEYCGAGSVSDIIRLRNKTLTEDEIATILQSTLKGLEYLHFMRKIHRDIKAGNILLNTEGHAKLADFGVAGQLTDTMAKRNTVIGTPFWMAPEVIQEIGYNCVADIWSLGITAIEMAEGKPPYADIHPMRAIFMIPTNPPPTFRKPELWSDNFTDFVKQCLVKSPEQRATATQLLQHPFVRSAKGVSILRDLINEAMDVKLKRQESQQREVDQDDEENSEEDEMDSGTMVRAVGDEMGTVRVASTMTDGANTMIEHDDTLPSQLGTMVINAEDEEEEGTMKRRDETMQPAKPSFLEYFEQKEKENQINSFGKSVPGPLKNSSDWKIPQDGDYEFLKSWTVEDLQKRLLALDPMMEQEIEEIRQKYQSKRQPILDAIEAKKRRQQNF
Sequence of UniProt P51532 (P51532 whole entry, looked up): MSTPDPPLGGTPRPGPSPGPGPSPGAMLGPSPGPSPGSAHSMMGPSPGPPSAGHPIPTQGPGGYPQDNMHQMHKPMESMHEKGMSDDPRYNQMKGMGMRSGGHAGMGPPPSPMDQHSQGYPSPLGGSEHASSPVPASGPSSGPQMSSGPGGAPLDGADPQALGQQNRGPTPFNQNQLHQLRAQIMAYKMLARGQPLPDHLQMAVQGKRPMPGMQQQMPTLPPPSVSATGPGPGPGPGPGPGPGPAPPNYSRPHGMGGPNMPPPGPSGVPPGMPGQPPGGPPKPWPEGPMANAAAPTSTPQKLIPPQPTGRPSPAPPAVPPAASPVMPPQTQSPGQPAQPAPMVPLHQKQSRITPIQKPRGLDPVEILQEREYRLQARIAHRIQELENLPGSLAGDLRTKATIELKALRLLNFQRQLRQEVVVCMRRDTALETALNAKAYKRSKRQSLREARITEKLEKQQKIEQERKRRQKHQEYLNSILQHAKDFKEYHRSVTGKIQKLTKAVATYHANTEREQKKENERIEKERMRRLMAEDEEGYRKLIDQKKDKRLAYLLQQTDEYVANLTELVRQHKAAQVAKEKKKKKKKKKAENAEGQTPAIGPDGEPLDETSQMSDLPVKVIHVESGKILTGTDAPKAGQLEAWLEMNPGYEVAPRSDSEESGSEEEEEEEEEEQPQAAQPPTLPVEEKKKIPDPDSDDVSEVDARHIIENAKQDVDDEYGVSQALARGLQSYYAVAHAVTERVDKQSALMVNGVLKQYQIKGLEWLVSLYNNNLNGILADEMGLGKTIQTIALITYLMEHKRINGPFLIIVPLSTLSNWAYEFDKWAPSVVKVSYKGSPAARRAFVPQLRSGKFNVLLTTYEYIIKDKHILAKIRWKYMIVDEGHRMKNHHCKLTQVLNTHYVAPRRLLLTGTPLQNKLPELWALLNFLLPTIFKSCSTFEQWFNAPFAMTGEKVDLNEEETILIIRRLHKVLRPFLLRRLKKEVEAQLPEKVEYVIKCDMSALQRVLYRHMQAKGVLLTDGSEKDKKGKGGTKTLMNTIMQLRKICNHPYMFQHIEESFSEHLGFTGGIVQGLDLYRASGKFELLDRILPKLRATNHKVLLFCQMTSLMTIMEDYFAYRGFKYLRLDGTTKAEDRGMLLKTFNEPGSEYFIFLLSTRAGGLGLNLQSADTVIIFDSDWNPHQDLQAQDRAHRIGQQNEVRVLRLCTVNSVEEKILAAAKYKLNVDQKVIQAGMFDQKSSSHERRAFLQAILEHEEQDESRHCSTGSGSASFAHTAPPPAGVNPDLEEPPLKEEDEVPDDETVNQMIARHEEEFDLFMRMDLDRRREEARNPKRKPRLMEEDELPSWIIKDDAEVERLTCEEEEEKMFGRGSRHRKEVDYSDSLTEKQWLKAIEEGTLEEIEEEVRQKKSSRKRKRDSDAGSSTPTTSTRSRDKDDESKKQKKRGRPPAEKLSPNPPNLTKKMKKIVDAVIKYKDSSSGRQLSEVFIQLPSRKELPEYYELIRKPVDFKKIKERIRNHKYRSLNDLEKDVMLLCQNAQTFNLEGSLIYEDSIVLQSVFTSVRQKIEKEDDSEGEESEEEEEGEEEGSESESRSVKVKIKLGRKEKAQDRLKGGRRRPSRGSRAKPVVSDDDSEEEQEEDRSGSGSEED
Sequence of UniProt Q9BXP5 (Q9BXP5 whole entry, looked up): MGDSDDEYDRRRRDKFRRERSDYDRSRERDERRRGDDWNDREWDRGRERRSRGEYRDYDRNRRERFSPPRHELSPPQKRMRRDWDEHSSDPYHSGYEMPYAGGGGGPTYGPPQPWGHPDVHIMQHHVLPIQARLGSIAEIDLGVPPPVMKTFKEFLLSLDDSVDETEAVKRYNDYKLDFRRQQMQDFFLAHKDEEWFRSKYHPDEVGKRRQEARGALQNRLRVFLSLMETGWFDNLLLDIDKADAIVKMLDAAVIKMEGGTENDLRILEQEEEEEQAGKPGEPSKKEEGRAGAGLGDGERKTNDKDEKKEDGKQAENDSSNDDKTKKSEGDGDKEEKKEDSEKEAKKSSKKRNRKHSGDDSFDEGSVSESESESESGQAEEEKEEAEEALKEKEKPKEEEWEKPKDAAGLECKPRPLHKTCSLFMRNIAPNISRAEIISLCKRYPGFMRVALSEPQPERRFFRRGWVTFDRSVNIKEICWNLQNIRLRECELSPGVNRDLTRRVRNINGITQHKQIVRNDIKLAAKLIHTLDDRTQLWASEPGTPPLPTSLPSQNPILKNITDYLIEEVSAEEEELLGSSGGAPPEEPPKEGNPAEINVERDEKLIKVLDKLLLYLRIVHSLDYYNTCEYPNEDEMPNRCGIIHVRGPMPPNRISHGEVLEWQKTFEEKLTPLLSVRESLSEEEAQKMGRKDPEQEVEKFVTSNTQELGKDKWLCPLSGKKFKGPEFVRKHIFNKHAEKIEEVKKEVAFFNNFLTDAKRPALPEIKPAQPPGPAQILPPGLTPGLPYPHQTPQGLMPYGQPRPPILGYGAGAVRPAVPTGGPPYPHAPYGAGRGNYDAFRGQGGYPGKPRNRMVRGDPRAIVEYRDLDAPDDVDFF
Sequence of UniProt Q9Y3B4 (Q9Y3B4 whole entry, looked up): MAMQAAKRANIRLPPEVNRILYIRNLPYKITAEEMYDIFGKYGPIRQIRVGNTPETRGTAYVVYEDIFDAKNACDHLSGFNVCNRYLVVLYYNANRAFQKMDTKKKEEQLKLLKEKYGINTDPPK
Sequence of UniProt Q53T94 (Q53T94 whole entry, looked up): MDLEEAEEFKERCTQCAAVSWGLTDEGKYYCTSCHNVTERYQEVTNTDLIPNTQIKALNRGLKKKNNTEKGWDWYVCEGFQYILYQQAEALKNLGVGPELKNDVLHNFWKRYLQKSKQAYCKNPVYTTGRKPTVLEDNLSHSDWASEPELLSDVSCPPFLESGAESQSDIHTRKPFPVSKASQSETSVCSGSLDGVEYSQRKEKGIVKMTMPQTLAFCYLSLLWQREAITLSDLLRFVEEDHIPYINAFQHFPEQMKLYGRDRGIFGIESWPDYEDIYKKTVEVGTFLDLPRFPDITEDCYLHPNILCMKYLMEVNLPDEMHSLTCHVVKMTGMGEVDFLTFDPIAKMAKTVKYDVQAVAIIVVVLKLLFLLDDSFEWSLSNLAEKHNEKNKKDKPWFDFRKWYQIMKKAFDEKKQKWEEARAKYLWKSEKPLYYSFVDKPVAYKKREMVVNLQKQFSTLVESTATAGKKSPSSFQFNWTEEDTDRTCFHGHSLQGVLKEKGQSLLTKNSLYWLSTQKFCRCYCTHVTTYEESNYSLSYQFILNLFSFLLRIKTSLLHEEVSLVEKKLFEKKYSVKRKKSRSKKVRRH
Sequence of UniProt P31947 (P31947 whole entry, looked up): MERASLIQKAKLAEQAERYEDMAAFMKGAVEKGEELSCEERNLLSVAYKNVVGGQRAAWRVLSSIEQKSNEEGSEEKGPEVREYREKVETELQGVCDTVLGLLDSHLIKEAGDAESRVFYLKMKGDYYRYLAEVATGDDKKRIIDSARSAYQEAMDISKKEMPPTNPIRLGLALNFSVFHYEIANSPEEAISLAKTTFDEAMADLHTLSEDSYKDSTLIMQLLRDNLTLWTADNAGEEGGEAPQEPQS
Sequence of UniProt Q96EX1 (Q96EX1 whole entry, looked up): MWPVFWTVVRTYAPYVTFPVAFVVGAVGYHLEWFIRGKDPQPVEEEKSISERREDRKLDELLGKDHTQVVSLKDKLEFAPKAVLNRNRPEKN

| Target | log2 fold change [1] | log2 fold change [2] | log2 fold change [3] | log2 fold change [4] | log2 fold change [5] | log2 fold change [6] | log2 fold change [7] | log2 fold change [8] | log2 fold change [9] | log2 fold change [10] |
| --- | --- | --- | --- | --- | --- | --- | --- | --- | --- | --- |
| SNAP23 (UniProt O00161) | 0.001 | 0.015 | 0.045 | -0.013 | 0 | 0.035 | 0.036 | -0.019 | -0.016 | 0.031 |
| TAF1B (UniProt Q53T94) | -0.061 | -0.067 | -0.174 | -0.105 | 0.635 | -0.064 | -0.103 | 0.017 | 0.015 |  |
| SMIM12 (UniProt Q96EX1) | 0.014 | 0.025 | 0.09 | 0.027 | 0.061 | -0.093 | -0.023 | 0.002 | -0.016 | -0.041 |
| SLC30A9 (UniProt Q6PML9) | -0.026 | 0.013 | -0.035 | -0.049 | 0.055 | 0.041 | 0.14 | -0.044 | -0.026 | -0.008 |
| SYNRG (UniProt Q9UMZ2) | -0.007 | 0.012 | 0.009 | 0.036 | 0.001 | 0.021 | -0.025 | 0.018 | 0.026 | -0.079 |
| SUZ12 (UniProt Q15022) | 0.03 | -0.025 | 0.037 | -0.013 | -0.008 | -0.005 | 0.016 | -0.007 | -0.013 | -0.026 |
| STMN3 (UniProt Q9NZ72) | -0.068 | 0.218 | 0.035 | -0.041 | -0.032 | 0.006 | 0.176 | -0.022 | -0.006 | 0.052 |
| TANGO6 (UniProt Q9C0B7) | 0.042 | -0.056 | -0.006 | 0.019 | 0.025 | -0.056 | 0.044 | 0.046 | -0.037 | -0.001 |
| SF3B6 (UniProt Q9Y3B4) | 0.045 | 0.013 | -0.036 | -0.028 | -0.038 | 0.016 | 0.021 | 0 | -0.054 | -0.03 |
| SLC25A25 isoform 3 (UniProt Q6KCM7) | 0.027 | -0.015 | 0.03 | -0.063 | 0.031 | -0.038 | -0.006 | 0.021 | 0.007 | -0.025 |
| STK4 (UniProt Q13043) | -0.077 | 0.343 | 0.214 | 0.177 | 0.282 | -0.105 | -0.047 | 0.585 (active) | 0.134 | -0.016 |
| SFN (UniProt P31947) | -0.036 | -0.007 | 0.088 | -0.007 | 0.008 | 0.077 | 0.052 | -0.048 | -0.023 | 0.035 |
| STOML2 (UniProt Q9UJZ1) | -0.017 | -0.01 | 0.004 | 0.017 | -0.001 | 0.035 | 0.005 | 0.018 | 0.002 | -0.003 |
| SRRT (UniProt Q9BXP5) | -0.013 | -0.028 | -0.087 | -0.005 | 0.026 | -0.058 | 0.013 | 0.058 | 0.016 | -0.023 |
| SMARCA4 isoform 4 (UniProt P51532) | -0.244 | -0.219 | -0.037 | 0.037 | 0.035 | -0.081 | 0.239 | 0.16 | -0.042 | 0.05 |

Source: the supplement of paper PMC10849652
